# Source: the supplement of paper PMC10849652
# The full data set covers some 7,900 targets. This sample favours those with a hit. About 0.6% of all pairs of compound and target were hits. Values without a mark were called inactive.
# What was measured:
# Assay in all cases: log2 fold change, soluble protein after heating vs DMSO (PISA); higher = thermal stabilisation; K562 cells, 10 uM, 30 min; active = over 0.2 and 3.5 SD of the protein, either way, in both replicates (recomputed)
# [1] = compound: Cc1ccc(NC(=O)c2ccc(CN3CC[C@H](N(C)C)C3)c(C(F)(F)F)c2)cc1Nc1nccc(-c2cncnc2)n1 [bafetinib]
# How it was run: (§1)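 K562 cells at 2×10^6 cells/mL were given 10 μM compound for 30 min. Aliquots then went through 3 min of heating across 48°C-58°C, were pooled, and were extracted in PBS with 0.5% NP-40 at 4°C, and the supernatant after 21,000xg for 90 min was quantified by TMTpro 16plex LC-MS/MS with channel sums equalised. Thermal stability relative to control samples, from duplicates, is given as log2 fold change.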
# [2] = compound: Cc1cccc(CC(=O)N2CCc3c2ccc(-c2cn(C)c4ncnc(N)c24)c3F)n1
# How it was run: as §1
# [3] = compound: Cc1cn(-c2cc(NC(=O)c3ccc(C)c(Nc4nccc(-c5cccnc5)n4)c3)cc(C(F)(F)F)c2)cn1 [nilotinib]
# How it was run: as §1
# [4] = compound: Cc1nc(Nc2n[nH]c3c2CN(C(=O)N[C@H](CN(C)C)c2ccccc2)C3(C)C)c2sccc2n1
# How it was run: as §1
# [5] = compound: Cc1nc(Nc2ncc(C(=O)Nc3c(C)cccc3Cl)s2)cc(N2CCN(CCO)CC2)n1 [dasatinib]
# How it was run: as §1
# [6] = compound: Cc1ncc(-c2ccnc(Nc3ccc(S(C)(=O)=O)cc3)n2)n1C(C)C
# How it was run: as §1
# [7] = compound: Cn1cc(-c2ccc3c(c2)CCN3C(=O)Cc2cccc(C(F)(F)F)c2)c2c(N)ncnc21
# How it was run: as §1
# [8] = compound: Cn1cc(-c2ccc3nnc(C(F)(F)c4ccc5ncccc5c4)n3n2)cn1
# How it was run: as §1
# [9] = compound: Cn1cncc1[C@@](N)(c1ccc(Cl)cc1)c1ccc2c(c1)c(-c1cccc(Cl)c1)cc(=O)n2C [tipifarnib]
# How it was run: as §1
# [10] = compound: FC(F)(F)c1ccc(/C=C/c2nc(COc3ccc(CCCCn4ccnn4)cc3)co2)cc1 [mubritinib]
# How it was run: as §1
# Chain of UniProt Q8NCE0 (Q8NCE0 whole entry, looked up): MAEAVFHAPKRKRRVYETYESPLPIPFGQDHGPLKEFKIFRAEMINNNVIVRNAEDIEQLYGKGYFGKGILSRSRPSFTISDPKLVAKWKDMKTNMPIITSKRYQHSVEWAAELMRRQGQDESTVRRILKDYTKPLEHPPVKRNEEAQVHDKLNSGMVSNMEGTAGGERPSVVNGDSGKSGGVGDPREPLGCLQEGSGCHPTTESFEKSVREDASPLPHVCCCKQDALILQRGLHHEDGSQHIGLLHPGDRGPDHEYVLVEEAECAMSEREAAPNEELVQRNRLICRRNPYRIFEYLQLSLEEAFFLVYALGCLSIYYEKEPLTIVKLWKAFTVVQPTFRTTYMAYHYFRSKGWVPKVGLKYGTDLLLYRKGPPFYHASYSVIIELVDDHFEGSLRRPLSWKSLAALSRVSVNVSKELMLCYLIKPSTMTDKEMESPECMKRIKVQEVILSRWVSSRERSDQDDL
# Chain of UniProt Q86WV6 (Q86WV6 whole entry, looked up): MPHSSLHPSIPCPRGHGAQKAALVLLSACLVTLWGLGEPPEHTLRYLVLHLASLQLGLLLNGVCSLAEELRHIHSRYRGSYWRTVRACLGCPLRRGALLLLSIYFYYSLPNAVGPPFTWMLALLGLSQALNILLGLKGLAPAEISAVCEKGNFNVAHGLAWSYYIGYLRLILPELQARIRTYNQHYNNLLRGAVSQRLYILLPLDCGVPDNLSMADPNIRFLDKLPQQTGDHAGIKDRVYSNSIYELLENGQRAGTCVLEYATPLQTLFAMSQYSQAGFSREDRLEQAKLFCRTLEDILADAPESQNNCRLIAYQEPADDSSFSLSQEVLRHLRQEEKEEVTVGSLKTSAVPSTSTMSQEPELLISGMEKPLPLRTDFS
# Chain of UniProt Q15061 (Q15061 whole entry, looked up): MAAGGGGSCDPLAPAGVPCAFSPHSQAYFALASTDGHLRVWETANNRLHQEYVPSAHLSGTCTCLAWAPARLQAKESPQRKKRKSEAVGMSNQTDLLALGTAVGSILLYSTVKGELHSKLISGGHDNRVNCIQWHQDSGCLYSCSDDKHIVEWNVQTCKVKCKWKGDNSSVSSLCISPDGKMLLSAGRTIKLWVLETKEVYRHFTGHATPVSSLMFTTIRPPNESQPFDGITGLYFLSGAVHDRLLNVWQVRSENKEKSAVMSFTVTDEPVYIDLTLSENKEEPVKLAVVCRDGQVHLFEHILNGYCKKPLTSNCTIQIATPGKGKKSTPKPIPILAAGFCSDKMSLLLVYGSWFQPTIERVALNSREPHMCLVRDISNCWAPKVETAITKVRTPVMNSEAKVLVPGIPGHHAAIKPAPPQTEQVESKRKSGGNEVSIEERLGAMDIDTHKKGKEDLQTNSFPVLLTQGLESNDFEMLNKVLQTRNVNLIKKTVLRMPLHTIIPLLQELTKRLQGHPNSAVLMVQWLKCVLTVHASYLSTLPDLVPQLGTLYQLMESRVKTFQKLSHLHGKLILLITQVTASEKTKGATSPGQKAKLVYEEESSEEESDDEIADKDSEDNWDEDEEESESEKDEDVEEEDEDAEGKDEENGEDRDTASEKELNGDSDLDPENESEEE
# Chain of UniProt Q9NUM4 (Q9NUM4 whole entry, looked up): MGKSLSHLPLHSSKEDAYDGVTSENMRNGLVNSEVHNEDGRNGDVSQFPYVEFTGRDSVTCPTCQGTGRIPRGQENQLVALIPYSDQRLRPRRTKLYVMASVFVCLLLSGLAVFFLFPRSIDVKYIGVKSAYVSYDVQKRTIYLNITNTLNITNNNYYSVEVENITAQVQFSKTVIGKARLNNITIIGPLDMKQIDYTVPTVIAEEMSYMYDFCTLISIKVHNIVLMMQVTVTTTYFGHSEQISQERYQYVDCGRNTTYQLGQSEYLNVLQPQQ
# Chain of UniProt Q12888 (Q12888 whole entry, looked up): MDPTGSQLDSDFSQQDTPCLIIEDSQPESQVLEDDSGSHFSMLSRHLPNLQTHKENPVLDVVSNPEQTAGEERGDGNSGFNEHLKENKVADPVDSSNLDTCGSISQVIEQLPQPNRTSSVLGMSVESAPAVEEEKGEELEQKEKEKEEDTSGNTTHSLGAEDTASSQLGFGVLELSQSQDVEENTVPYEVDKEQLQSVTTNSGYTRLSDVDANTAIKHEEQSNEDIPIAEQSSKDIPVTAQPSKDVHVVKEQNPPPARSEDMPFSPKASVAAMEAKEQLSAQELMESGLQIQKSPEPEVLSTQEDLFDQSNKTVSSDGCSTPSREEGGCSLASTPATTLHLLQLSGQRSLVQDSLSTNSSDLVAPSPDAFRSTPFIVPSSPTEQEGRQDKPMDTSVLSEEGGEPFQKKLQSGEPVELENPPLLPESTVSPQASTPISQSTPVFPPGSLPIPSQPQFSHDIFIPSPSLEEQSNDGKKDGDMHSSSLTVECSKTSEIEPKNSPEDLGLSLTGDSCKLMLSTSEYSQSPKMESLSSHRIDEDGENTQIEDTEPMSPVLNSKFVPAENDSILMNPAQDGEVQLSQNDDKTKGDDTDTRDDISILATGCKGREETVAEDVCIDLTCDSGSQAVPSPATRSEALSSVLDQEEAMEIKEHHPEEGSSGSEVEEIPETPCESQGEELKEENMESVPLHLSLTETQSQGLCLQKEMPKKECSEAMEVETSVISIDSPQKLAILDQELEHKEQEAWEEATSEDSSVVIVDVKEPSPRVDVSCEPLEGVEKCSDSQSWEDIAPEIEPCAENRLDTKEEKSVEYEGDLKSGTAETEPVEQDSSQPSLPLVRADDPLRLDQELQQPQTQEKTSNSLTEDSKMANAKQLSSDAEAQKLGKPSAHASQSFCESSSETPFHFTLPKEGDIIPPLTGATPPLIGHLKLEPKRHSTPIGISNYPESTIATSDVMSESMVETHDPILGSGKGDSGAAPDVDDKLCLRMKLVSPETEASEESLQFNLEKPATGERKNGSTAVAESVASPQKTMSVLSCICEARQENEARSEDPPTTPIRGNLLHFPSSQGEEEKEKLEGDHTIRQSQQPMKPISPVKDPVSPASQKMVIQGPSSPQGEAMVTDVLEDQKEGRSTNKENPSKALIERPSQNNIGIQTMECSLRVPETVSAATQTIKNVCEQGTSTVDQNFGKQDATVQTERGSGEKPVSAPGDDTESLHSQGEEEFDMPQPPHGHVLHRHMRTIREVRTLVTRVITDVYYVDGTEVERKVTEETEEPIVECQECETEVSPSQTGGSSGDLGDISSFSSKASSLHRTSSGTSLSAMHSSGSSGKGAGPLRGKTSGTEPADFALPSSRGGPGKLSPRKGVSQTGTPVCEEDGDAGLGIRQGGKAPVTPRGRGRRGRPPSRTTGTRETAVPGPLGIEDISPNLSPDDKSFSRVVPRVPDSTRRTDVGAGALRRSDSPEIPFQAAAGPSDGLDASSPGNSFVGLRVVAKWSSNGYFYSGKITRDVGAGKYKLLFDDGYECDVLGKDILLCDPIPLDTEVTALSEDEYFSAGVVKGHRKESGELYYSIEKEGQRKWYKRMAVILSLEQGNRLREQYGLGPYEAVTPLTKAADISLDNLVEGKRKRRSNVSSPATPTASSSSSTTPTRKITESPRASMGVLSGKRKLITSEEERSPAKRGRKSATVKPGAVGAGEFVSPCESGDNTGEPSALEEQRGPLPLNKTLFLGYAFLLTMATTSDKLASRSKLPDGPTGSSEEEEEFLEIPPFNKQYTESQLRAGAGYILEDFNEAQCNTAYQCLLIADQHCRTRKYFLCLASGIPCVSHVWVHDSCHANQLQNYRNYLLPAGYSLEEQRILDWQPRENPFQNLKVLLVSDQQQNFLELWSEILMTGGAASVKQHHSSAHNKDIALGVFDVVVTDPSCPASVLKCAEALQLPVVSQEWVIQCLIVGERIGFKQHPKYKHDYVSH
# Chain of UniProt Q8WVY7 (Q8WVY7 whole entry, looked up): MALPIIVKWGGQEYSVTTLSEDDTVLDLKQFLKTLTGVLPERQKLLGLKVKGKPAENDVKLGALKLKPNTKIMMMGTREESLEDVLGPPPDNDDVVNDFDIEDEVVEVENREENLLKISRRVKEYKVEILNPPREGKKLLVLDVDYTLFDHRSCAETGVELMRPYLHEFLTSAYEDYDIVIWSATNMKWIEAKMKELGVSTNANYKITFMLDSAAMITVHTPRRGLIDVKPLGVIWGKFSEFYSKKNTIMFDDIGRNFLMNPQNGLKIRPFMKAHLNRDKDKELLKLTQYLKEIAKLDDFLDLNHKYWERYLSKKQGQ
# Chain of UniProt Q9BVJ6 (Q9BVJ6 whole entry, looked up): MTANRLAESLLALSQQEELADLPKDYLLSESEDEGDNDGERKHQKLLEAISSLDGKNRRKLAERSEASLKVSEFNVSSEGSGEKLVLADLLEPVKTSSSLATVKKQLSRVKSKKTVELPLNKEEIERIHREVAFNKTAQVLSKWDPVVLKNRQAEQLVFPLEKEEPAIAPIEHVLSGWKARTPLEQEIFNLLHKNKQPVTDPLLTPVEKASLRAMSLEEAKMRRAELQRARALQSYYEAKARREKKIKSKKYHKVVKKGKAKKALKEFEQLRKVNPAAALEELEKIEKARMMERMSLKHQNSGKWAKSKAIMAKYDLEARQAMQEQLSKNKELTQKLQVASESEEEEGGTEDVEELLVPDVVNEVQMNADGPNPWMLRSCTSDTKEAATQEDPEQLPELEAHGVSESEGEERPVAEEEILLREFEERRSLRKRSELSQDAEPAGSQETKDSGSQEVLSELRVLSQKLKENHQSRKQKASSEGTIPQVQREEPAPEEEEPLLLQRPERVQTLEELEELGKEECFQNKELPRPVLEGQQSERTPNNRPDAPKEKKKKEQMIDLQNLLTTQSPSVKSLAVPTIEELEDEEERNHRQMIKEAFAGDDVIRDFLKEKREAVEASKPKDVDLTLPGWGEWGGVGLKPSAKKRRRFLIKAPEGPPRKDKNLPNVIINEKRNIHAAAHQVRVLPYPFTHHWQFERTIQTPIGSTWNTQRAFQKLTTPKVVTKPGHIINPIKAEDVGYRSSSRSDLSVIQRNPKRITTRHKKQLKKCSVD
# Chain of UniProt Q9UL33 (Q9UL33 whole entry, looked up): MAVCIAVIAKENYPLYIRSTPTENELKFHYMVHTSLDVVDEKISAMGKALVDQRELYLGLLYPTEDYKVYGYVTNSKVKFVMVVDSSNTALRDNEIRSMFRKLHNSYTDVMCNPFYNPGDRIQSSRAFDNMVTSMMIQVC
Target,log2 fold change [1],log2 fold change [2],log2 fold change [3],log2 fold change [4],log2 fold change [5],log2 fold change [6],log2 fold change [7],log2 fold change [8],log2 fold change [9],log2 fold change [10]
UBR2 (UniProt Q8IWV8),0.021,0.072,0.02,0.01,-0.107,-0.069,-0.023,0.058,-0.095,0.011
TSEN2 (UniProt Q8NCE0),0.008,0.032,-0.05,-0.112,-0.132,-0.034,0.05,-0.013,-0.005,-0.16
UBE2Q1 (UniProt Q7Z7E8),-0.029,0.015,-0.134,-0.103,-0.101,-0.046,-0.012,0.027,-0.103,0.006
TOP2A isoform 4 (UniProt P11388),0.308,0.092,-0.119,0.033,0.102,-0.11,-0.29,-0.324,0.104,-0.292
TTI1 (UniProt O43156),-0.006,0.165,-0.036,-0.102,-0.076,0.039,0.085,0,-0.103,0.095
TMEM8A (UniProt Q9HCN3),-0.054,0.096,-0.033,0.071,-0.409,0.019,-0.046,0,0.047,-0.001
WDR43 (UniProt Q15061),-0.041,-0.052,-0.013,0.033,0.015,0.102,-0.022,0.013,0.005,-0.024
XPOT (UniProt O43592),-0.014,0.013,-0.083,-0.012,-0.13,0.083,-0.075,0.066,-0.173,0.077
USO1 isoform 2 (UniProt O60763),-0.055,0.036,-0.039,-0.024,-0.052,0.032,-0.017,-0.003,-0.068,0.032
UFM1 isoform 2 (UniProt P61960),-0.061,0.089,-0.009,0.023,0.116,0.002,0.045,–,-0.016,-0.015
TRAPPC2L (UniProt Q9UL33),-0.042,-0.02,-0.062,-0.068,-0.118,0.064,-0.041,-0.111,-0.111,0.013
TRIM4 (UniProt Q9C037),0.039,-0.015,0.111,0.101,–,0.058,0.042,-0.138,-0.014,0.033
TMEM164 (UniProt Q5U3C3),-0.097,-0.155,0.023,-0.021,0.048,0.037,0.002,–,0.059,-0.067
XIAP (UniProt P98170),-0.111,-0.046,0.366,0.061,-0.027,-0.288,0.029,–,-0.078,0.095
TMEM63B (UniProt Q5T3F8),0.013,0.002,-0.008,-0.021,0.026,-0.061,0.006,0.004,0.008,0.047
WDCP (UniProt Q9H6R7),-0.052,-0.05,-0.149,-0.12,-0.074,-0.035,-0.099,-0.001,-0.029,0
UTP14A (UniProt Q9BVJ6),0.157,0,0.011,-0.009,0.07,-0.118,-0.285,-0.09,0.089,-0.086
UBLCP1 (UniProt Q8WVY7),0.016,-0.034,-0.101,0.074,-0.063,0.116,-0.052,0.006,-0.072,0.155
TMEM179B (UniProt Q7Z7N9),-0.074,-0.065,0.046,-0.018,–,-0.013,0.154,0.019,0.167,-0.025
UFD1 isoform 1 (UniProt Q92890),-0.007,0.01,0.025,-0.019,0.031,-0.003,0.006,0.002,-0.046,0.041
TMEM184C (UniProt Q9NVA4),-0.132,-0.111,-0.007,-0.047,0.116,-0.009,0.15,-0.092,–,0.01
WDR61 (UniProt Q9GZS3),-0.01,-0.033,-0.018,0.029,0.007,-0.075,0.023,0.012,-0.01,0.075
TMEM219 (UniProt Q86XT9),-0.211,0.027,-0.243,0.216,-0.11,0.032,0.092,–,0.063,–
UBE2D1 (UniProt P51668),-0.065,-0.345 (active),-0.002,0.046,-0.083,-0.074,0.036,-0.075,-0.089,0.085
TRIM23 (UniProt P36406),-0.006,-0.121,-0.091,0.001,-0.004,0.088,0.126,0.002,–,0.028
USP7 (UniProt Q93009),-0.018,0.097,-0.076,-0.113,-0.272,-0.011,0.101,0.153,-0.139,0.068
VPS39 (UniProt Q96JC1),-0.032,0.069,-0.019,-0.068,-0.15,-0.017,0.033,0.003,-0.058,0.027
TMEM106B (UniProt Q9NUM4),-0.094,0.035,-0.015,0.02,0.098,-0.007,0.083,–,0.029,0.023
TMEM173 (UniProt Q86WV6),0.007,0.019,-0.129,-0.013,-0.156,0.003,0.001,-0.046,0.021,0.066
TP53BP1 isoform 2 (UniProt Q12888),0.004,0.008,-0.001,-0.011,-0.009,-0.027,-0.064,-0.014,0.016,-0.002
